Compound activity from PubChem.
Tau fibril FP = inhibitors of human tau fibril formation. P10636. K18 P301L tau heparin fibrillization, Alexa594 FP, 6 h. actives 0.39% (n = 280,000). AID 1468. Potency, µM (titrated, usually from 57.7 µM), inactives show at the top dose activity, negative = inhibition, actives largely listed as inhibitors; also: potency is read from the fitted curve at half-maximal effect; nearly all actives have a fitted effect of over 55% in size
Target sequence (P10636 561-689 P618L limits assumed): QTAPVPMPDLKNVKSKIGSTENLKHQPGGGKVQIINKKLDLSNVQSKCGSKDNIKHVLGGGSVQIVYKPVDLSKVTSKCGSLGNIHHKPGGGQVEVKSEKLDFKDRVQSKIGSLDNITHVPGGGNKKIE
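Human tau K18 […] P301L fragment, 15 uM unlabeled plus 0.24 uM Alexa 594-labeled tau (final), with compound and 20 uM heparin in 100 mM sodium acetate pH 7; 6 hr at 37 C, then Alexa 594 FP read.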
Tau ThT inhib = inhibitors of human tau fibril formation, thioflavin T binding; P10636; recombinant tau K18 P301L, heparin-induced fibrillization, ThT fluorescence; Potency, µM (highest dose often 57.4 µM), for inactives: at the highest dose activity, negative = inhibition, hits mostly inhibitors; actives 2.1% (n = 270,000); also: potency is read from the fitted curve at half-maximal effect; nearly all actives have a fitted effect of over 55% in size
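Using a mix of unlabeled (15 uM) and Alexa 594-labeled (0.24 uM) tau K18 P301L, heparin-triggered fibrillization over 6 hr at 37 C was scored by ThT fluorescence.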
Coupling enz = counter-screen for Giardia aldolase inhibitors: coupling enzyme system; actives 0.67% (n = 290,000); coupling enzyme system counterscreen, AmpLite Red fluorescence; AID 2472; activity change, negative = inhibition, % at 58.2 µM, hits read low; in the data active = activity change below about -30%
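Final compound at 57.5 uM, incubated 10 min at RT with coupling enzyme reagent (glyceraldehyde-3-phosphate), then 20 min with substrate and AmpLite Red detection. Fluorescence read at 525/598 nm; tests interference with the coupling assay, not aldolase inhibition.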
Tau fluor cs = counter-screen for tau fibril formation inhibitors. tau K18 P301L Alexa594 fluorescence, heparin fibrillization. Potency, µM (doses to about 57.7 µM), for inactives: top-dose activity change, negative = decrease. actives 0.93% (n = 280,000). AID 1463; also: potency is read from the fitted curve at half-maximal effect; nearly all actives have a fitted effect of over 55% in size
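Human tau K18 P301L (15 uM unlabeled, 0.24 uM Alexa 594-labeled) in 100 mM sodium acetate pH 7 with 20 uM heparin, 6 hr at 37 C. ThT 30 uM added, 1 hr ambient; Alexa 594 FP and total fluorescence read at 555/632 nm.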
JMJD2E inh = JMJD2E (human) inhibition; B2RXH2; JMJD2E catalytic domain, FDH-coupled NADH fluorescence (FDH is formaldehyde dehydrogenase); Potency, µM (series often up to 57.1 µM), inactives show at the highest dose activity change, negative = inhibition, most hits filed as inhibitors; actives 1.6% (n = 230,000); active = well fitted inhibition curve with a large enough effect, not every such curve was filed as active; inconclusive = small, poorly fitted or top-dose-only effect, or another doubt; inactive = no such curve, though single readings can be large or run the other way;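 also: potency is read from the fitted curve at half-maximal effect; 0% = wells with enzyme and -100% = buffer wells without enzyme; nearly all actives have a fitted effect of over 50% in size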
Target sequence (B2RXH2 1-337 limits assumed): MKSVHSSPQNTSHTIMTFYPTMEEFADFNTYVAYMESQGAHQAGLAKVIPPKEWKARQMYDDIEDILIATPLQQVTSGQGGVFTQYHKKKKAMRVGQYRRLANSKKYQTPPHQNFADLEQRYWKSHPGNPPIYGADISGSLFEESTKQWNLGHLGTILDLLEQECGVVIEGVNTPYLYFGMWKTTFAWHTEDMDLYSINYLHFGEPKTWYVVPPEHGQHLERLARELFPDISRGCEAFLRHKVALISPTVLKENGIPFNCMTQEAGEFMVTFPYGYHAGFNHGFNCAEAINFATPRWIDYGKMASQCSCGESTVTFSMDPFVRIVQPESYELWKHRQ
* marks the source's active call; other numbers are inactive results; i = inactive; ? = inconclusive; nt = no result given; ! = not confirmed by another sample; [ ] = dose if it differs, or a comment. Rows were chosen to be rich in hits. Some 3% of all compounds tested hit in one or more screens of this group. Unless noted, calls follow the shape of the dose curve; as a rule, active = well fitted curve in the direction sought with a large enough effect; inconclusive = small, poorly fitted or top-dose-only effect, or another doubt; inactive = no such curve, though single readings can be large; an effect the other way counts as inactive or inconclusive. Unless noted, % is scaled to controls: 0 for no effect and ±100 for the full control effect.

SMILES | Tau fibril FP | Tau ThT inhib | Coupling enz | Tau fluor cs | JMJD2E inh
CCCC[C@H]1CCCO[C@@](C(=O)NCc2cc(C)n(C)n2)(C(F)(F)F)C1 | nt | nt | 1.7 | nt | nt
CC(=O)N(/N=C1\Sc2ccccc2C1=O)c1ccccc1C | 5.9% | 11.2µM* | nt | -17.4% | 4.8%
C/C(=N\OCc1nc2ccccc2c(=O)n1/N=C/c1cc([N+](=O)[O-])ccc1O)c1ccccc1 | -4.8% | nt | -2.1 | 14.1µM*[quencher] | ?
CCC(CC)C1C(C#N)=C(N)Oc2cc(C)oc(=O)c21 (stereo unspecified) | -2.3% | -9.4% | -3.7 | -7.2% | 0.3%
CCOC(=O)Nc1ccc(NCc2ccc(F)cc2)nc1N | ? | 17.8µM* | nt | ? | ?
Cc1cc(Cl)ccc1N=c1ssnc1Cl | 22.4µM* | 14.1µM* | -0.7 | -27.3% | 11.2µM*
COc1ccc(C(=O)Nc2nc3c(s2)Cc2cc(OC)ccc2-3)cc1 | -7.5% | 2µM* | nt | 3.98µM*[quencher] | -6.5%
CC(=O)OCCNc1cc(Sc2nc3ccccc3[nH]2)c2nonc2c1[N+](=O)[O-] | 0.0% | -0.2% | 1.3 | -2.0% | 0.9%
Cn1ncc2c(N3CCN(c4ccccc4Cl)CC3)ncnc21 | 1.8% | -15.0% | nt | -7.4% | nt
Cc1oc(=O)c(NC(=O)c2ccc(Cl)cc2)cc1C(=O)c1ccccc1 | ? | 17.8µM* | -5.7 | -27.3% | ?
COc1ccc(OCC(=O)N/N=C/c2ccc(N(C)C)cc2)cc1 | ? | 2.51µM* | 1.2 | ? | ?
COCCn1c(SCC(=O)Nc2nnc(C)s2)nnc1-c1cc2ccccc2cc1O | -2.2% | -6.7% | -43.6* | -13.6% | 3.0%
CCc1ccccc1N1CSC2=C(C#N)C(c3cc(OC)c(OC)cc3OC)CC(=O)N2C1 (stereo unspecified) | ? | 28.2µM* | -52.3* | -25.7% | ?
O=c1c(CCc2ccccc2)nc2cnc(N3CCNCC3)nc2n1CCc1ccccc1 | nt | nt | -0.6 | nt | nt
Cc1ccc2onc(CC(=O)N3CCN(c4cc(Cl)ccc4C)CC3)c2c1 | ? | -16.3% | nt | -7.0% | nt
CCOc1ccc(NC(=S)N(CCc2c(C)[nH]c3ccccc23)Cc2ccco2)cc1 | ? | ? | 1.3 | 12.6µM*[quencher] | 10.6%
CCN(CC)CC(=O)Nc1ccc2c(c1)N(C(=O)CN(CC)CC)c1ccccc1CC2 | 1.7% | -16.1% | -1.4 | -6.2% | -2.0%
Cc1ccc(-n2nnnc2-c2ccccc2)cc1 | 4.0% | -3.2% | 1.2 | -6.1% | 4.0%
CCOc1cc(/C=N/Nc2nc(-c3cccs3)c(NC(C)=O)s2)ccc1O | -12.0% | 25.1µM* | -0.9 | ? | -22.7%
CC(CC(C)(C)C)CP(=O)(O)CC(C)CC(C)(C)C (stereo unspecified) | nt | nt | 8.7 | nt | nt
O=c1c(-c2ccc(F)cc2)nc2cnc(N3CCNCC3)nc2n1-c1ccccc1 | nt | nt | 0.5 | nt | nt
Cc1ccc(C2=Nc3ccccc3NC(c3ccncc3)=N2)cc1 | -3.0% | -17.2% | nt | -22.4% | nt
O=C(Nc1ccccc1)C1=C(c2ccccc2)S(=O)(=O)CCS1(=O)=O | 22.4µM* | 28.2µM* | 0.6 | -20.3% | -1.2%
COc1ccc(-c2nnc(C3CCN(S(=O)(=O)c4cccc(Cl)c4)CC3)o2)cc1 | 0.4% | ? | nt | -23.8% | nt
C/C(=C\COc1c2ccoc2cc2oc(=O)ccc12)CCC(O)C(C)(C)O (stereo unspecified) | nt | nt | 0.4 | nt | nt
SMILES | Tau fibril FP | Tau ThT inhib | Coupling enz | Tau fluor cs | JMJD2E inh
CCOc1cc(CNc2ccc(N3CCCC3)cc2)cc(Cl)c1OC | 7.08µM* | 3.55µM* | -21.6 | ? | 15.8µM*
CN(C)c1ccc(N=Nc2ccccc2C(=O)OCC(=O)N2CCCC2)cc1 | 5.9% | 12.6µM* | 0.5 | -23.7% | 1.3%
CCCCC(=O)Nc1cccc(-c2nc3ccccc3s2)c1 | ? | ? | nt | -28.9% | nt
CC1N(C)c2cc(NC(=O)c3ccco3)ccc2C1(C)C (stereo unspecified) | ? | ? | -17.5 | 28.2µM*[fluorescent] | 2.7%
O=C(CNC(=O)c1ccccc1)NC1(C(=O)NC2CCCC2)CCCCC1 | ? | -10.6% | 3.1 | 2.82µM*[quencher] | -1.8%
Nc1ccccc1Nc1cc(-c2cccc(Cl)c2)nn1-c1ccccc1 | ? | ? | -4.5 | 12.6µM*[quencher] | ?
CCCC(=O)NC(c1ccco1)c1cc([N+](=O)[O-])c2cccnc2c1O (stereo unspecified) | -17.4% | ? | -26.9 | -10.4% | 28.2µM*
Cc1ccc(C)c2[nH]c(=O)c(C(c3nnnn3CCc3ccccc3)N3CCOCC3)cc12 (stereo unspecified) | -5.8% | -5.4% | 0.1 | -7.9% | ?
CCc1ccc(CNCc2c(C(=O)O)n(Cc3ccc(C)cc3)c3cc(C)ccc23)cc1 | 5.8% | -1.8% | nt | 1.1% | nt
COc1ccc2c(/C=N/NS(=O)(=O)c3ccc(C)cc3)c[nH]c2c1 | 13.1% | ? | 3.5 | 12.6µM*[quencher] | ?
O=C(c1ccc2c(c1)N(Cc1ccccc1F)C(=O)c1ccccc1S2)N1CCOCC1 | 0.5% | nt | -41.9* | ? | 4.2%
COC(=O)c1c(-c2cccs2)csc1NC(=O)COc1ccc(C(C)C)cc1 | ? | 28.2µM* | nt | -17.0% | nt
CCOc1ccc(/C=C2\SC(=S)N(N3C(=O)C4CC4C3=O)C2=O)cc1 (stereo unspecified) | 1.8% | ? | -0.7 | -13.5% | -11.3%
CC[C@H](C)[C@H](NC(=O)[C@H](C)NC(=O)CNC(=O)[C@H](CCCCN)NC(=O)[C@H](CC(N)=O)NC(=O)[C@H](CO)NC(=O)CN)C(=O)N[C@H](C(=O)NCC(=O)N[C@@H](CC(C)C)C(=O)N[C@@H](CCSC)C(=O)O)[C@@H](C)CC | nt | nt | 2.5 | nt | nt
Cc1ccc2nc(-c3c[nH]c4ccccc34)c(Nc3ccccc3)n2c1 | 1.6% | -6.7% | nt | ? | nt
COc1ccc(S(=O)(=O)c2cn(Cc3ccccc3)c3cc(N4CCCC4)c(F)cc3c2=O)cc1 | -7.0% | -5.1% | nt | -6.3% | nt
CC12C=C(/C=C/C=C/c3ccco3)C(C)(C1)C(/C=C/c1ccco1)CC2=O (stereo unspecified) | ? | ? | -0.3 | -16.0%[11.6 µM] | nt
O=C(c1cnc(N2CCOCC2)c2ccccc12)N1CCN(c2ccccc2)CC1 | -0.2% | 2.2% | nt | -1.8% | nt
COc1ccccc1/C=N/NC(=O)CSc1cc(C)nc2ccccc12 | 2.9%[2.34 µM] | -4.4% | 2.4 | 4.4%[2.34 µM] | 5.8%
c1ccc2c(-c3csc(-c4ccncc4)n3)c[nH]c2c1 | -6.1% | 3.16µM* | -3.1 | 12.6µM*[quencher] | -5.9%
CC(C)(C)c1cc(NCCCn2ccnc2)n2ncc(-c3ccc(Cl)cc3)c2n1 | ? | ? | -3.2 | ? | ?
COc1ccc(-c2nc(SCC(=O)NC3CCCC3)c(-c3ccc(OC)cc3)[nH]2)cc1 | 3.3% | ? | -8.0 | 12.6µM*![quencher] | 2.5%
COc1ccc(Nc2nc(-c3sc(N)nc3C)cs2)cc1 | ? | 8.91µM* | -12.1 | ? | 5.1%
